This note sets out measurements from PubChem BioAssay AID1022 (Emory University Molecular Libraries Screening Center, 2008).

In all, about 220,000 compounds went through this assay and about 3,300 (1.5%) were called active. The entries come from a sample that favours actives as a whole. Unmarked numbers belong to inactive results.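 How the source made its calls: active means compounds that cut the protein-peptide binding signal by more than 50% relative to plate controls in a single-dose test; inactive means the rest.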

Induced myeloid leukemia cell differentiation protein Mcl-1 (Homo sapiens), sequence (Q07820 whole entry, looked up): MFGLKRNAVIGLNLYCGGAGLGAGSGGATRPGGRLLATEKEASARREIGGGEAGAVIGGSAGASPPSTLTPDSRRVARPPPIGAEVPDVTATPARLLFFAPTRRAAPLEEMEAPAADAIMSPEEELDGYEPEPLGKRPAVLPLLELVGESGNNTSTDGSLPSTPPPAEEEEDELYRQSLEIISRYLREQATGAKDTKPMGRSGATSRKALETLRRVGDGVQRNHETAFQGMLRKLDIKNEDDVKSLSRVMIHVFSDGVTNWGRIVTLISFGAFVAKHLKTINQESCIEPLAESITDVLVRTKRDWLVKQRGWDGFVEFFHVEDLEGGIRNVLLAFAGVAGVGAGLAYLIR

This assay has as its target Induced myeloid leukemia cell differentiation protein Mcl-1 (Homo sapiens) (UniProt Q07820). As to the kind of experiment: disruptors of Mcl-1 and Noxa BH3 peptide – biochemical, TR-FRET, 1536-well, primary screen (AID 1022).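 Further: His-tagged Mcl-1 with rhodamine Noxa BH3 peptide and terbium anti-His antibody; 0% = Mcl-1 plus Noxa peptide wells and 100% = peptide-only wells.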 As to conditions: TR-FRET Mcl-1/Noxa peptide binding, 2 h; at 21.7 µM; stronger effect = higher value.
For the compound `CC(NC(=S)NNS(=O)(=O)c1ccc(C(C)(C)C)cc1)c1ccccc1` (centres undefined), the inhibition was -17.7%.

In the case of `NC(=S)Nc1c(Cl)cccc1Cl`, the inhibition was -2.54%.

As to `CCCCCCCN=C(C)c1ccccc1O`, the inhibition is -3.31%. With `O=C1/C(=C/c2coc3ccc(O)cc3c2=O)SC(=S)N1c1ccccc1`, the inhibition was 56.9% (active).

On to `C=CCNC(=S)N1CCc2[nH]c3ccccc3c2C1`, for which the inhibition was 2.21%.

For `CCc1ccc(NC(=O)Cn2nc(C)c([N+](=O)[O-])c2C)cc1`, the inhibition is 3.69%. In the case of `CCOC(=O)c1cnc2[nH]c3ccccc3n2c1=O` it was 22%; in that of `CCN(CC)C(=O)C(=O)Nc1cccc(Br)c1`, -12.2%.

For the compound `CCC1=C/C(=C\c2ccc3c(c2)OCO3)C(=O)S1`, the inhibition was 55.4% (active).

With `Cc1ccc(Cc2cnc(NC(=O)/C(C#N)=C/c3ccc(-c4cccc([N+](=O)[O-])c4)o3)s2)cc1`, the inhibition is 24.9%. In the case of `CCOC(=O)c1sc2nc(CSc3ccccc3)[nH]c(=O)c2c1C` it was -3.55%; in that of `Cc1ccc(S(=O)(=O)N/N=C\c2cc3c(cc2[N+](=O)[O-])OCO3)cc1`, 35.1%.

As for `CCOC(=O)c1c(NC(=S)NC)sc2c1CCCC2`, the inhibition is 11.9%. The value for `CN(C(=O)CCn1c(=S)oc2ccccc21)C1CCCCC1` was -15.3%; that for `CC[C@H]1CN2CCc3cc(OC)c(OC)cc3[C@@H]2C[C@@H]1C[C@H]1NCCc2cc(OC)c(OC)cc21` was 22.4%; that for `Cc1ccc(/C=C/C(=O)Nc2ccc([N+](=O)[O-])c(NC(=O)/C=C/c3ccc(C)o3)c2)o1` was 88.8% (active). The value for `O=S(=O)([N-]c1nc2ccccc2nc1-[n+]1ccc(Cc2ccccc2)cc1)c1ccc(Br)s1` was 15.5%. Regarding `O=c1cc(CN2CCN(S(=O)(=O)/C=C/c3ccccc3)CC2)c2ccc(O)cc2o1`, the inhibition was 57.9% (active). In the case of `CC1CCN(Cc2nc(-c3ccc(Cl)cc3)no2)CC1` it was 11%. In the case of `O=C(N/N=C/c1ccco1)c1csc2c1CCCC2` it was 5.75%. With `Cn1nc(C(F)(F)F)cc1-c1ccc(/C=C(\C#N)C(=O)c2cccc(C(F)(F)F)c2)s1`, the inhibition was 8.47%. In the case of `Cc1ccc(C)c2c1cc(C)c1nnc(SCC(=O)Nc3cccc(C(=O)O)c3)n12` it was 4.65%. In the case of `O=C(COC(=O)C1CCCCC1)Nc1ccc([N+](=O)[O-])cc1`, the inhibition is -0.21%. On to `COc1ccc(Cl)cc1C(=O)Nc1ccc(N(C)C(C)=O)cc1`, for which the inhibition is 15.3%. In the case of `CCN(CC)CCN(C(=O)c1ccc(N2C(=O)CCC2=O)cc1)c1nc2cc3c(cc2s1)OCO3` it was 59.3% (active); in that of `O=C(CSc1nnc(Nc2ccccc2)s1)Nc1cccnc1Cl`, 9.43%; in that of `CC1CN(c2nc(Nc3ccccc3)nc(N)c2[N+](=O)[O-])CC(C)O1` (centres undefined), -24.5%. In the case of `Cc1ccc(N=C2NC(=O)/C(=C/C=C/c3ccco3)S2)cc1C` it was 107% (active).

`O=C(Cn1nnc(-c2ccccc2)n1)N/N=C/c1ccc(-c2ccc(Cl)cc2)o1`: the inhibition is 54.1% (active). Consider `O=C(CCn1nnc2ccccc2c1=O)N[C@@H](Cc1c[nH]c2ccccc12)C(=O)O`, for which the inhibition was 18.9%. In the case of `Cc1cc(C(=O)Nc2ccccc2N2CCOCC2)c2ccccc2n1` it was -3.21%. In the case of `CC(C)c1ccc2c(c1)c(SC(C)(C)C)c(CC(C)(C)C(=O)O)n2Cc1ccc(Cl)cc1` it was 68.7% (active).

In the case of `CCCCSc1nc2ccccc2[nH]1`, the inhibition was 12.9%.

As for `O=C(Nc1ccccc1)N1CCN(C2c3ccccc3-c3ccccc32)CC1`, the inhibition is -0.05%.

With `Cc1ccc(S(=O)(=O)c2ccc(Cl)cc2)cc1S(=O)(=O)NC(C(=O)O)C(C)C` (centres undefined), the inhibition was 24%. In the case of `C#CCO[C@@H]1C[C@H](n2cnc3c(=O)[nH]c(NC(=O)C(C)C)nc32)O[C@@H]1CO` it was -275%. For `CCOC(=O)N1CCN(C(c2cccnc2)c2ccc3cccnc3c2O)CC1` (centres undefined), the inhibition is 61.5% (active). In the case of `Fc1cc(F)c2nc(Nc3nc4c(F)cccc4s3)sc2c1` it was -45.8%. In the case of `O=C(Nc1ccccc1)Nc1nnc(COc2ccccc2F)s1` it was 23.7%; in that of `Cc1onc(-c2ccccc2)c1C(=O)N=C(N)c1ccc(Cl)cc1`, 13.2%. The value for `CC1=C(C(=O)Nc2ccccc2)C(c2ccco2)C(C#N)=C(SCC(N)=O)N1` (centres undefined) was 5.4%; that for `CCc1nnc(NC(=O)c2sc3nc(C)cc(COC)c3c2N)s1` was 22.4%; that for `COc1ccc(OC)c(Nc2nc3ccccc3n3cnnc23)c1` was 16.9%.

As to `CC(C)(C)c1ccc(/C=C2\Oc3c(ccc(O)c3CN3CCN(CCO)CC3)C2=O)cc1`, the inhibition is 23.9%.

With `CCOC(=O)c1cn[nH]c1NC(=S)Nc1ccccc1`, the inhibition was 18.3%. The value for `CCc1c(C)nc2cc(-c3cccs3)[nH]n2c1=O` was 7.24%; that for `Cc1ccc(-c2csc(-c3cc(C)on3)n2)cc1` was -2.5%. For the compound `Cc1cccc(NC(=O)CSc2nnc(CCNC(=O)OC(C)(C)C)o2)c1C`, the inhibition was -10.6%. The value for `COc1cccc(N2C(=O)CC(N3CCc4ccccc4C3)C2=O)c1` (centres undefined) was -10.9%; that for `O=C1CSC(=S)N1/N=C/c1ccc(O)c([N+](=O)[O-])c1` was 85.6% (active). In the case of `COC(=O)CC1=NN(c2nc(C)cc(C)n2)C(=O)C1` it was 68% (active). With `COc1ccc(-c2cn(-c3ccc(OC)cc3)c(=S)[nH]2)cc1`, the inhibition was 11.3%. In the case of `COc1ccc(OCCC(=O)c2ccc(OC)cc2)cc1` it was 16.6%.

With `O=C(NCc1cc(C(F)(F)F)cc(C(F)(F)F)c1)C1CC(c2cccc(F)c2)=NO1` (centres undefined), the inhibition is -14.9%. As to `N#Cc1c(N2CCCCC2)nc(N)c2c(N)nc(SCC(=O)O)cc12`, the inhibition was 57.7% (active). On to `O=C(N/N=C/c1ccccn1)c1cccnc1`, for which the inhibition was -27.9%. In the case of `O=C(O)CC12CC3CC(C1)CC(n1ncc(NCc4ccc(F)cc4)c(Cl)c1=O)(C3)C2` it was 16.2%. As to `Cc1ccc(NN=Nc2nc3c([nH]2)c(=O)n(C)c(=O)n3C)cc1`, the inhibition was 55.6% (active).

For the compound `C=CCn1c(SCC(=O)Nc2nc3ccccc3s2)nnc1-c1ccccc1O`, the inhibition is 8.54%. In the case of `CCCc1nc2c(c(=O)c3ccccc3n2C)c(=O)n1-c1cc(C)cc(C)c1` it was 5.11%.

For the compound `O=[N+]([O-])c1cccc(-c2nnc3c4ccccc4c4ccccc4n23)c1`, the inhibition was 20.8%. The value for `O=C(CN1CCN(S(=O)(=O)/C=C/c2ccccc2)CC1)Nc1ccc(N2CCOCC2)cc1` was 9.11%. In the case of `CN(C)S(=O)(=O)c1ccc(C(=O)NCC(C)(C)N2CCOCC2)cc1` it was 7.92%; in that of `O=C(CN1CCN(c2ccc(O)cc2)CC1)Nc1cc(S(=O)(=O)N2CCOCC2)ccc1Cl`, 49.8%. In the case of `COc1cc(C(F)(F)F)nc2c(Br)c(C(C)(C)C)nn12` it was 7.39%; in that of `COc1ccc(S(=O)(=O)Nc2ccc(O)c(Sc3nc4ccccc4s3)c2)cc1`, 21.8%; in that of `CN1CCN(c2ncc3c(n2)CC(c2ccccc2F)CC3=O)CC1` (centres undefined), -10.3%.

On to `CCOc1cccc(/C=N/N2C(=O)CSC2=S)c1O`, for which the inhibition was 37.8%.

Turning to `Cc1cc2c(cc1C)N(Cc1ccccc1)C1=NCCCN12`, the inhibition was -4.28%. With `Cc1cc(/C=C2/C(=N)N3C(=NC2=O)SN=C3S(C)(=O)=O)c(C)n1-c1ccccc1`, the inhibition is 16.9%. The value for `O=c1c(/C=N/O)coc2ccc(Cl)cc12` was 4.15%; that for `Cc1c(NC(=O)c2cc(-c3ccc(Cl)s3)nc3ccccc23)c(=O)n(-c2ccccc2)n1C` was -5.37%; that for `O=S(=O)(c1cccc(-c2nnc3n2CCCCC3)c1)N1CCOCC1` was 3.07%. In the case of `O=C(/C=C/c1ccc(Cl)c([N+](=O)[O-])c1)c1ccc(O)cc1` it was -1.19%; in that of `O=C(Nc1ccc(N2CCOCC2)nc1)c1c(F)cccc1F`, 25.6%; in that of `C=CCn1c(CSc2nc3ccccc3s2)nnc1SCC(=O)NCc1ccco1`, 51.2% (active).

Consider `CC(NCc1ccccc1OC1CCCC1)c1ccccc1` (centres undefined), for which the inhibition is -3.22%. The value for `CCN(CC)C(=O)CSc1nc2ccccc2o1` was 7.79%; that for `COc1ccc(Nc2nc(-c3ccccc3)cs2)cc1` was 13.3%; that for `O=C(COC(=O)/C=C/c1ccc2c(c1)OCO2)NC1CCS(=O)(=O)C1` (centres undefined) was 16%. The value for `COc1ccc(Cc2nnc(NC(=O)Cc3cccs3)s2)cc1` was 101% (active); that for `Cc1nn(CC(=O)Nc2ccc(C#N)cc2)c(C)c1[N+](=O)[O-]` was -6.04%; that for `N#CC1=C(N)Oc2c(ccc3cccnc23)C1c1ccncc1` (centres undefined) was -11.2%. `COc1ccccc1C1=Nc2cccc3cccc(c23)N1`: the inhibition was 75.8% (active). The value for `O=C(CCc1ccccc1)Nc1cccc(-c2nnc(-c3ccco3)o2)c1` was 14.2%; that for `Clc1ccc2nc(-c3ccccc3)nc(C(Cl)Cl)c2c1` was -22.1%.

Take `O=C(CN1CCOCC1)N/N=C/c1ccc(-c2ccc(Br)cc2)o1`: the inhibition is 10.4%. The value for `Cc1ccnc(-n2sc3ccccc3c2=O)n1` was 69% (active); that for `Nc1ccc(N=Nc2ccccc2Cl)c(N)n1` was 10.8%. In the case of `S=c1[nH]nc(-c2ccco2)n1/N=C/c1ccccc1` it was 32.5%; in that of `NC(=O)[C@H]1CC2(CC(c3cccc(NC(=O)[C@H]4CCC(=O)N4)c3)=NO2)CN1C(=O)c1ccccc1C(=O)c1ccccc1` (some centres undefined), 3.36%. In the case of `FC(F)(F)c1ccc(-n2cn[nH]c2=S)cc1` it was -8.38%; in that of `Cc1coc2c(O)cc3c(c12)OC1(N2CCCCC2)C(=O)NCCCC31` (centres undefined), 62.4% (active). As for `Fc1ccccc1OCCSc1nc2ccccc2o1`, the inhibition is 60.4% (active).

Consider `S=c1[nH]nc(-c2ccccc2)n1/N=C/c1c[nH]c2ccccc12`, for which the inhibition is 13.7%. In the case of `C/C=C(\C)C(=O)N1CC2(CC(c3cccc(NC(=O)CCCCC)c3)=NO2)C[C@@H]1C(N)=O` (some centres undefined) it was -15.7%. With `Cc1ccc(OS(=O)(=O)c2ccc(-c3csc(C)n3)s2)c(C)c1`, the inhibition was 10.9%. The value for `Cc1ccc(Cn2c(NC(=O)c3ccco3)nc3ccccc32)cc1` was 1.28%; that for `CC(=O)Nc1cc(C(=O)O)ccc1S(=O)(=O)c1ccc(Cl)cc1` was 57.8% (active).
